# Measured values from PubChem BioAssay AID1159580 (chemical genetic matrix, 2015).
# The campaign covered roughly 5,500 compounds. About 2,000 (36%) were called active. About 18% were inconclusive and are not listed. The list shows a part of the results. A number with no mark means an inactive call. Rule as the data show it: active = normalized growth mostly below about 0.91 (no sharp cut-off); inconclusive = no clear call, values can overlap the other calls; inactive = mostly above about 0.92.
# Test: chemical genetic growth profiling, strain panel (AID 1159580);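 also: tested at 20 µM; growth read once vehicle control cultures reached saturation at 30 °C; 1 = growth at the plate median or of vehicle wells; lower values mean less growth of the strain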
# Details: growth OD
smiles,measurement,setting,value
S=C=NCc1ccccc1,normalized growth,"S. cerevisiae deletion strains, locus YJR075W, strain HOC1, active compounds read low",0.0711 (active)
same,normalized growth,"S. cerevisiae deletion strains, locus YKL009W, strain mrt4, active compounds read low",0.0801 (active)
same,normalized growth,"S. cerevisiae deletion strains, locus YKL068W, active compounds read low",0.107 (active)
same,normalized growth,"S. cerevisiae deletion strains, locus YKL085W, strain MDH1 (second series), active compounds read low",0.0485 (active)
same,normalized growth,"S. cerevisiae deletion strains, locus YKL085W, strain MDH1, active compounds read low",0.0485 (active)
same,normalized growth,"S. cerevisiae deletion strains, locus YKL160W, strain elf1, active compounds read low",0.0853 (active)
same,normalized growth,"S. cerevisiae deletion strains, locus YKL190W, strain CNB1, active compounds read low",0.0505 (active)
same,normalized growth,"S. cerevisiae deletion strains, locus YKR001C, strain vps1, active compounds read low",0.0646 (active)
same,normalized growth,"S. cerevisiae deletion strains, locus YKR026C, strain gcn3, active compounds read low",0.0866 (active)
same,normalized growth,"S. cerevisiae deletion strains, locus YKR091W, strain srl3, active compounds read low",0.0761 (active)
same,normalized growth,"S. cerevisiae deletion strains, locus YLL001W, strain dnm1, active compounds read low",0.133 (active)
same,normalized growth,"S. cerevisiae deletion strains, locus YLL026W, active compounds read low",0.0653 (active)
same,normalized growth,"S. cerevisiae deletion strains, locus YLL041C, strain sdh2, active compounds read low",0.0963 (active)
same,normalized growth,"S. cerevisiae deletion strains, locus YLR027C, strain aat2, active compounds read low",0.0701 (active)
same,normalized growth,"S. cerevisiae deletion strains, locus YLR039C, strain RIC1, active compounds read low",0.095 (active)
same,normalized growth,"S. cerevisiae deletion strains, locus YLR058C, strain SHM2, active compounds read low",0.0484 (active)
same,normalized growth,"S. cerevisiae deletion strains, locus YLR102C, strain apc9, active compounds read low",0.0598 (active)
same,normalized growth,"S. cerevisiae deletion strains, locus YLR113W, strain HOG1, active compounds read low",0.303 (active)
same,normalized growth,"S. cerevisiae deletion strains, locus YLR221C, strain rsa3, active compounds read low",0.0763 (active)
same,normalized growth,"S. cerevisiae deletion strains, locus YLR258W, strain gsy2, active compounds read low",0.0685 (active)
same,normalized growth,"S. cerevisiae deletion strains, locus YLR262C, strain YPT6 (second series), active compounds read low",0.338 (active)
same,normalized growth,"S. cerevisiae deletion strains, locus YLR262C, strain YPT6, active compounds read low",0.107 (active)
same,normalized growth,"S. cerevisiae deletion strains, locus YLR268W, strain sec22, active compounds read low",0.0685 (active)
same,normalized growth,"S. cerevisiae deletion strains, locus YLR320W, strain mms22, active compounds read low",0.126 (active)
same,normalized growth,"S. cerevisiae deletion strains, locus YLR330W, strain CHS5, active compounds read low",0.0521 (active)
same,normalized growth,"S. cerevisiae deletion strains, locus YLR342W, strain FKS1 (second series), active compounds read low",0.0771 (active)
same,normalized growth,"S. cerevisiae deletion strains, locus YLR342W, strain FKS1, active compounds read low",0.129 (active)
same,normalized growth,"S. cerevisiae deletion strains, locus YLR357W, strain rsc2, active compounds read low",0.208 (active)
same,normalized growth,"S. cerevisiae deletion strains, locus YLR370C, strain arc18, active compounds read low",0.2 (active)
same,normalized growth,"S. cerevisiae deletion strains, locus YLR371W, strain rom2, active compounds read low",0.0645 (active)
same,normalized growth,"S. cerevisiae deletion strains, locus YLR384C, strain iki3, active compounds read low",0.101 (active)
same,normalized growth,"S. cerevisiae deletion strains, locus YLR418C, strain cdc73, active compounds read low",0.105 (active)
same,normalized growth,"S. cerevisiae deletion strains, locus YML016C, strain PPZ1, active compounds read low",0.0508 (active)
same,normalized growth,"S. cerevisiae deletion strains, locus YML032C, strain rad52, active compounds read low",0.068 (active)
same,normalized growth,"S. cerevisiae deletion strains, locus YML120C, strain ndi1, active compounds read low",0.0743 (active)
same,normalized growth,"S. cerevisiae deletion strains, locus YML124C, strain tub3, active compounds read low",0.0581 (active)
same,normalized growth,"S. cerevisiae deletion strains, locus YMR058W, strain fet3, active compounds read low",0.102 (active)
same,normalized growth,"S. cerevisiae deletion strains, locus YMR078C, strain ctf18, active compounds read low",0.0763 (active)
same,normalized growth,"S. cerevisiae deletion strains, locus YMR125W, strain sto1, active compounds read low",0.118 (active)
same,normalized growth,"S. cerevisiae deletion strains, locus YMR129W, active compounds read low",0.115 (active)
same,normalized growth,"S. cerevisiae deletion strains, locus YMR205C, strain PFK2, active compounds read low",0.175 (active)
same,normalized growth,"S. cerevisiae deletion strains, locus YMR223W, strain ubp8, active compounds read low",0.0652 (active)
same,normalized growth,"S. cerevisiae deletion strains, locus YMR231W, strain pep5, active compounds read low",0.159 (active)
same,normalized growth,"S. cerevisiae deletion strains, locus YMR263W, strain SAP30, active compounds read low",0.0638 (active)
same,normalized growth,"S. cerevisiae deletion strains, locus YMR307W, strain GAS1, active compounds read low",0.128 (active)
same,normalized growth,"S. cerevisiae deletion strains, locus YNL067W, strain RPL9B, active compounds read low",0.0559 (active)
same,normalized growth,"S. cerevisiae deletion strains, locus YNL071W, strain lat1, active compounds read low",0.0773 (active)
same,normalized growth,"S. cerevisiae deletion strains, locus YNL128W, strain TEP1, active compounds read low",0.061 (active)
same,normalized growth,"S. cerevisiae deletion strains, locus YNL153C, strain GIM3, active compounds read low",0.0485 (active)
same,normalized growth,"S. cerevisiae deletion strains, locus YNL183C, strain NPR1, active compounds read low",0.784 (active)
same,normalized growth,"S. cerevisiae deletion strains, locus YNL209W, strain ssb2, active compounds read low",0.172 (active)
same,normalized growth,"S. cerevisiae deletion strains, locus YNL233W, strain BNI4, active compounds read low",0.054 (active)
same,normalized growth,"S. cerevisiae deletion strains, locus YNL248C, strain rpa49, active compounds read low",0.0817 (active)
same,normalized growth,"S. cerevisiae deletion strains, locus YNL250W, strain rad50, active compounds read low",0.0774 (active)
same,normalized growth,"S. cerevisiae deletion strains, locus YNL271C, strain bni1, active compounds read low",0.0636 (active)
same,normalized growth,"S. cerevisiae deletion strains, locus YNL298W, strain CLA4, active compounds read low",0.0658 (active)
same,normalized growth,"S. cerevisiae deletion strains, locus YNL307C, strain MCK1, active compounds read low",0.109 (active)
same,normalized growth,"S. cerevisiae deletion strains, locus YNL322C, strain KRE1 (second series), active compounds read low",0.0969 (active)
same,normalized growth,"S. cerevisiae deletion strains, locus YNL322C, strain KRE1, active compounds read low",0.0496 (active)
same,normalized growth,"S. cerevisiae deletion strains, locus YNR049C, strain mso1, active compounds read low",0.0995 (active)
same,normalized growth,"S. cerevisiae deletion strains, locus YNR052C, strain pop2, active compounds read low",0.0721 (active)
same,normalized growth,"S. cerevisiae deletion strains, locus YOL006C, strain TOP1, active compounds read low",0.101 (active)
same,normalized growth,"S. cerevisiae deletion strains, locus YOL012C, strain htz1",0.273
same,normalized growth,"S. cerevisiae deletion strains, locus YOL147C, strain pex11, active compounds read low",0.0554 (active)
same,normalized growth,"S. cerevisiae deletion strains, locus YOR001W, strain rrp6, active compounds read low",0.0775 (active)
same,normalized growth,"S. cerevisiae deletion strains, locus YOR061W, strain CKA2, active compounds read low",0.0465 (active)
same,normalized growth,"S. cerevisiae deletion strains, locus YOR069W, strain VPS5, active compounds read low",0.048 (active)
same,normalized growth,"S. cerevisiae deletion strains, locus YOR070C, strain gyp1, active compounds read low",0.106 (active)
same,normalized growth,"S. cerevisiae deletion strains, locus YOR080W, strain dia2, active compounds read low",0.169 (active)
same,normalized growth,"S. cerevisiae deletion strains, locus YOR083W, strain WHI5, active compounds read low",0.0989 (active)
same,normalized growth,"S. cerevisiae deletion strains, locus YOR106W, strain vam3, active compounds read low",0.115 (active)
same,normalized growth,"S. cerevisiae deletion strains, locus YOR136W, strain idh2, active compounds read low",0.0696 (active)
same,normalized growth,"S. cerevisiae deletion strains, locus YOR144C, strain elg1, active compounds read low",0.0548 (active)
same,normalized growth,"S. cerevisiae deletion strains, locus YOR184W, strain ser1, active compounds read low",0.0749 (active)
same,normalized growth,"S. cerevisiae deletion strains, locus YOR231W, strain MKK1, active compounds read low",0.183 (active)
same,normalized growth,"S. cerevisiae deletion strains, locus YOR265W, strain rbl2, active compounds read low",0.081 (active)
same,normalized growth,"S. cerevisiae deletion strains, locus YOR270C, strain vph1, active compounds read low",0.135 (active)
same,normalized growth,"S. cerevisiae deletion strains, locus YOR290C, strain snf2, active compounds read low",0.0951 (active)
same,normalized growth,"S. cerevisiae deletion strains, locus YOR316C, strain cot1, active compounds read low",0.0582 (active)
same,normalized growth,"S. cerevisiae deletion strains, locus YPL051W, strain arl3, active compounds read low",0.0938 (active)
same,normalized growth,"S. cerevisiae deletion strains, locus YPL055C, strain LGE1, active compounds read low",0.0848 (active)
same,normalized growth,"S. cerevisiae deletion strains, locus YPL078C, strain atp4, active compounds read low",0.0881 (active)
same,normalized growth,"S. cerevisiae deletion strains, locus YPL106C, strain sse1, active compounds read low",0.222 (active)
same,normalized growth,"S. cerevisiae deletion strains, locus YPL240C, strain hsp82, active compounds read low",0.0863 (active)
same,normalized growth,"S. cerevisiae deletion strains, locus YPL241C, strain CIN2, active compounds read low",0.0506 (active)
same,normalized growth,"S. cerevisiae deletion strains, locus YPL256C, strain CLN2, active compounds read low",0.219 (active)
same,normalized growth,"S. cerevisiae deletion strains, locus YPR119W, strain clb2, active compounds read low",0.0611 (active)
same,normalized growth,"S. cerevisiae deletion strains, locus YPR141C, strain kar3, active compounds read low",0.0705 (active)
same,normalized growth,"S. cerevisiae deletion strains, locus YPR163C, strain tif3, active compounds read low",0.07 (active)
same,normalized growth,"S. cerevisiae deletion strains, locus YPR167C, strain met16, active compounds read low",0.0606 (active)
same,normalized growth,"S. cerevisiae deletion strains, strain wtn01, active compounds read low",0.0609 (active)
same,normalized growth,"S. cerevisiae strains, strain wild type, active compounds read low",0.0473 (active)
